# Screens as filed in PubChem BioAssay.
# The entries come from a sample that favours hits as a whole.
# TTR transcr act: TTR transcription activators in neuroblastoma reporter cells, primary screen, cell-based, luminescence, SH-SY5Y, TTR promoter Gaussia luciferase | activation, % at 16.7 µM | 100% = recombinant luciferase protein wells | AID 1117267, 2014 | 1.3% of 92,000 active;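 active = activation above the mean of all tested compounds plus 3 SD, cut at about 9.5% in these data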;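 note: cells exposed to compounds for one day before reading; 0% = median of all test compound wells on the plate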
# HuH7 TTR inh: TTR promoter reporter inhibitors in hepatoma cells, counter-screen for TTR transcription activator project, cell-based, luminescence, HuH7 hepatoma; shares compounds with TTR transcr act; HuH7 TTR promoter-Gaussia luciferase reporter; 4% of 1,100 active; AID 1117279, 2014; inhibition, % at 16.7 µM;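 active = average inhibition above the solvent-only control wells' mean plus 3 SD, cut at about 15% in these data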;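 note: 0% = cells with DMSO only and 100% = cells with inhibitor control FD; inhibitors lower well luminescence so higher value means more inhibition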
# TTR up confirm: TTR transcription activators, retest, confirmation, cell-based, luminescence, SH-SY5Y, triplicate. shares compounds with TTR transcr act. SHSY5Y TTR promoter Gaussia luciferase; 100% = purified Lucia enzyme wells, no cells. activation, % at 16.7 µM. 1,100 tested, under 10 active. AID 1117280, 2014;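 active = mean activation above a set limit taken from the earlier primary screen, cut at about 11% in these data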;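 note: 0% = DMSO-treated cells and 100% = recombinant Lucia luciferase without cells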
# Numbers without * were called inactive.
SMILES,TTR transcr act,others
CC1(C)CC(=O)C2=C(C1)OC(N)=C(C#N)[C@@H]2c1ccccc1[N+](=O)[O-],0,
CCc1noc(C)c1C(=O)Nc1cc(S(=O)(=O)N2CCCCC2)ccc1N(C)C,11*,HuH7 TTR inh=-13;TTR up confirm=0
CCOC(=O)CCCNC(=O)OC1CC2CC1[C@H]1CCCCN1[C@H]2Cc1ccccc1 (stereo partly drawn),1,
Cc1cc(=O)oc2cc(OCCSCCN3CCCCC3)ccc12,21*,HuH7 TTR inh=-9;TTR up confirm=0
Cc1ccc(CNC(=O)COC(=O)[C@@H]2CC(O)CN2S(=O)(=O)c2ccc3c(c2)OCCO3)cc1 (stereo partly drawn),4,
CC(C)C[C@H](NC(=O)N1CC(=O)Nc2ccccc21)C(=O)N[C@@H](C(=O)O)c1ccccc1,0,
O=C(NC1CCCCN(Cc2ccc(Cl)cc2)C1=O)C1C2CC3CC(C2)CC1C3 (stereo not drawn),-1,
Cc1cc2c(NC(=O)Nc3ccc(C(F)(F)F)cc3)cccc2nn1,0,
CC(C)(C)OC(=O)NCCc1ccccc1/C=C/S(=O)(=O)NCc1ccccc1,-1,
O=C(NNC(=S)NC(=O)c1cccs1)c1cccnc1,-2,
COc1ccc(NC(=O)c2cc(C)on2)cc1OC,5,
CC(=C\C=O)/C(C)=C/CC[C@@H]1O[C@@H]2C[C@@H]3O[C@](C)(C[C@H]4C[C@H](O)[C@@H]5O[C@@H]6C[C@H](O)[C@@H](C)O[C@@]6(C)CC[C@H]5O4)[C@@H](O)CC[C@@]3(C)O[C@H]2[C@@H](O)[C@@H]1C,1,
COc1ccccc1C1c2c(ncn(-c3ccccc3)c2=N)Oc2ccc3ccccc3c21 (stereo not drawn),-1,
O=C(CSc1nnc(-c2ccco2)o1)c1ccc([N+](=O)[O-])cc1,0,
CCOC(=O)[C@]12CCCC=C1N(Cc1ccc(OC)cc1)C(=O)[C@@H]2CC(=O)NCc1ccccc1,1,
COC(=O)c1ccc(NC(=O)COc2cccc(-n3cnnn3)c2)cc1,-2,
Cc1cc2c(NC(=O)CCCC(=O)O)cccc2nn1,10*,HuH7 TTR inh=-11;TTR up confirm=-1
COc1ccc(C2c3c(ccc4ccccc34)Oc3ncn4nc(CO/N=C/c5ccccc5)nc4c32)cc1 (stereo not drawn),12*,
O=c1c2cc3cc4c(cc3nc2ncn1CCc1ccccc1)OCO4,0,
CCN1CCN(c2nc3sc4c(c3c3ncnn23)CC(C)CC4)CC1 (stereo not drawn),11*,HuH7 TTR inh=-31;TTR up confirm=0
O=C(c1ccc2c(=O)n(-c3ccccc3)c(=S)[nH]c2c1)N1CCCCC1,0,
Cc1ccc(Cl)cc1NC(=O)CN1CCOCC1,4,
CC1(C)Oc2ccc3ccc(=O)oc3c2-c2cnoc21,-1,
COC(=O)[C@]12C[C@H](CC(=O)NCC3CCCCC3)C(=O)N(Cc3ccc(Cl)cc3Cl)C1=C[C@H](COCc1ccccc1)O[C@@H]2C,-1,
COc1ccccc1N1CCN(C(=O)C(Sc2ccccc2)c2ccccc2)CC1 (stereo not drawn),-3,
SMILES,TTR transcr act,others
COC(=O)[C@]12C[C@H](CC(=O)NCc3ccc(C)o3)C(=O)N(Cc3ccco3)C1=C[C@H](COCc1ccccc1)O[C@@H]2C,1,
C[C@H](NS(=O)(=O)c1ccc([N+](=O)[O-])cc1)C(=O)NCCNC(=O)[C@@H](C)NS(=O)(=O)c1ccc([N+](=O)[O-])cc1,1,
O=c1c2cc3cc4c(cc3nc2ncn1Cc1cccnc1)OCO4,18*,HuH7 TTR inh=-10;TTR up confirm=2
CCCCCCCCN1C(=O)[C@@H](CC(=O)NCCCN2CCCC2=O)C[C@@]2(C(=O)OC)C1=C[C@H](C(C)C)O[C@@H]2C1CC1,-1,
O=C(NCCNc1nccc(C(F)(F)F)n1)c1cccc(C(F)(F)F)c1,-2,
Oc1ccc(CNc2cccnc2)c2cccnc12,-1,
C=CCN1[C@H](CC(C)C)COc2cccc(F)c2S1(=O)=O,0,
O=C(NC1CCN(Cc2ccccc2)CC1)c1ccccc1Cl,1,
CCOC(=O)c1cnc2c(-c3ccccc3)cnn2c1C,13*,HuH7 TTR inh=-2;TTR up confirm=4
CCC(C)(C)n1nnnc1C(c1cc2cccc(C)c2[nH]c1=O)N1CCN(C(=O)c2ccco2)CC1 (stereo not drawn),1,
COc1ccccc1NC(=O)CSc1nc(=O)n2cc(C)ccc2n1,12*,HuH7 TTR inh=-15;TTR up confirm=2
CCc1ccc(-c2cc3c(=O)n(CC(=O)NCCN4CCCCC4C)nc(C)n3n2)cc1 (stereo not drawn),5,
CCCNc1nc(-c2cc(-c3ccc(Cl)cc3)on2)cc(C(C)C)n1,12*,HuH7 TTR inh=-12;TTR up confirm=0
O=C(c1cccc(Cl)c1)N1CCN(c2ccnc3cc(Cl)ccc23)CC1,-3,
CC(C)c1ccc2[nH]c(O)c(N=NC(=S)NCCc3ccccc3)c2c1,12*,HuH7 TTR inh=-8;TTR up confirm=0
Cc1cc(C)cc(-c2c(C(=O)c3ccc(Br)cc3)[nH]c(N)c2C(=O)NCc2ccc(Cl)cc2)c1,-1,
O=C(Nc1cccc(Cl)c1)O[C@@H]1CC[C@@]23CCCN2C(=O)CCC[C@H]3C1,-2,
Cn1ccc2c(-c3ccc(F)cc3)cc3c(c21)C1CCC3C1 (stereo not drawn),1,
COC(=O)C(CN)CN1C(=O)c2ccccc2C1=O (stereo not drawn),0,
O=C(NCCc1ccc2c(c1)OCO2)c1cc(-c2ccccc2)c(N2CCOCC2)s1,-2,
C[C@H]1[C@@H](OC(=O)NCc2cccnc2)CC[C@@]23CCCN2C(=O)CCC[C@@H]13,0,
CN(C)C(=O)c1ccc(Oc2ccc(C(=O)N(C)C)cc2)cc1,0,
CCCCCCc1ccc(NC(=O)[C@@H]2CC=C[C@@H]3CCN(Cc4ccccc4)C(=O)[C@@H]32)cc1,-1,
Cc1cccc(N2CCN(S(=O)(=O)c3ccc4c(c3)CCN4C(=O)CCC(=O)O)CC2)c1C,1,
CN(CC(=O)Nc1ccc(S(N)(=O)=O)cc1)Cc1ccccc1F,16*,HuH7 TTR inh=-1;TTR up confirm=1
SMILES,TTR transcr act,others
CCCNC(=O)COCc1cc(-c2ccc3c(c2)OCO3)on1,0,
CN1CCN(Cc2cccc(Oc3ccccc3)c2)CC1,18*,HuH7 TTR inh=-4;TTR up confirm=-1
CCOC(=O)c1cnc2cc(-c3ccc(Br)cc3)nn2c1C,2,
O=C(NCCc1ccccc1)OCc1cn(Cc2ccc(F)cc2)nn1,-1,
COC(=O)CN(c1ccc(C(C)C)cc1)S(=O)(=O)c1c(C)[nH]c(=O)[nH]c1=O,3,
O=C(COC(=O)c1ccc(Cl)nc1)Nc1ccc(S(=O)(=O)N2CCCC2)cc1,20*,HuH7 TTR inh=-1;TTR up confirm=-1
CCCOc1ccc(-c2cc(C(C)=O)c3n(c2=O)CCC3)cc1,-3,
CCCCCCCCN1C(=O)[C@@H](CC(=O)NCc2ccc(C)o2)C[C@@]2(C(=O)OC)C1=C[C@H](C(C)C)O[C@@H]2C1CC1,-1,
O=S(=O)(Nc1nccs1)c1cnc(Cl)c(Br)c1,1,
CC(C)(C)S(=O)(=O)N1Cc2cc(CO)ccc2[C@@H]1CCO,3,
CCCNc1nc2c(c(=O)n(C)c(=O)n2C)n1Cc1cccc(C)c1,2,
CCCCn1nc2cc(C(=O)N[C@H](C)C3CCCCC3)ccc2c1OCC,12*,HuH7 TTR inh=-6;TTR up confirm=0
Cc1cccnc1N=O,1,
O=C(Nc1cn(-c2ccccc2)nc1-c1ccc(Cl)cc1)c1ccccc1,0,
Cc1ccc(C(C)NC(=O)C2CCCC2)cc1C (stereo not drawn),-1,
